# Measurements: PubChem BioAssay (NCI)
# Compounds without any hit were thinned out: in the full panel of roughly 83,000, 20% have a hit.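 Method: cells in 96-well plates; compound added at one concentration; 48 h incubation; percent growth measured; values under 10 scored active.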 Activity calls are given as the source filed them.
# Tested on: UACC-62 melanoma
# Assay: NCI-60 one-dose screen, 48 h (100 = growth as untreated, 0 = no growth, -100 = all killed)
# Conditions: 10 µM
# Procedure: Growth inhibition of the UACC-62 human tumor cell line is measured as a screen for anti-cancer activity. Cells are grown in 96 well plates and exposed to the test compound for 48 hours. Compounds are tested at a single concentration, which is 10^-5 M for most compounds. The reported endpoint is percent growth (GI% or GIPRCNT), where numbers from 0 - 100% represent growth inhibition, and numbers from -100% - 0 represent cell death. For example, a value of 40 represents 60% growth inhibition. A value of 0 means no net growth occurred over the course of the experiment. A value of -40 indicates 40% of cells at the beginning of the experiment died by the end of the experiment. A value of -100 means all cells are dead at the end of the experiment.
# NCI-60 Human Tumor Cell Lines Screen was performed using the standard one-dose NCI protocol, which is described in more detail at https://dtp.cancer.gov/discovery_development/nci-60/default.htm.
# Compounds with GIPRCNT values below 10 were considered active. Activity score was based on GIPRCNT using the following formula: […]
# Score is 0 for GIPRCNT values of 100 or above, 50 for GIPRCNT values of 0, and 100 for GIPRCNT values of -100.
row,SMILES,growth
1,CC(=O)N[C@H](C(=O)N[C@@H](CCCNC(=N)N)C(=O)N[C@@H](CCCCN)C(=O)N[C@@H](CCCNC(=N)N)C(=O)N[C@]1(C)CCC/C=C\CCC[C@@](C)(C(=O)N[C@@H](CC(C)C)C(=O)N[C@@H](CC(C)C)C(=O)N[C@@H](CCC(N)=O)C(=O)N[C@@H](CCC(=O)O)C(=O)N[C@@H](CCCNC(=N)N)C(=O)N[C@@H](CCC(=O)O)C(=O)N[C@@H](CC(C)C)C(=O)N[C@H](C(=O)N[C@@H](CCC(=O)O)C(N)=O)C(C)C)NC(=O)[C@H](CCCNC(=N)N)NC(=O)[C@H](CC(C)C)NC1=O)C(C)C,105% (inactive)
2,COc1cc(-c2nn(-c3cccc(NC(=O)CCN4CCN(c5ccccc5)CC4)c3)cc2-c2ccncc2)ccc1Cl,26.6% (inactive)
3,Cc1cc(O)ccc1C1=NN(c2ccc(S(C)(=O)=O)cc2)C(=O)CC1,52.9% (inactive)
4,CN(C)c1ncnc2c1nnn2C1OC(CO)C(O)C1O (stereo not given),-32.9% (active)
5,CC(=O)C1CCC2C3CC=C4CC(SC(=N)N)CCC4(C)C3CCC12C (stereo not given),64.4% (inactive)
6,O=[N+]([O-])c1cc(Cl)cc(Cl)c1O,103% (inactive)
7,NC1=NC(c2ccc(Cl)cc2)C2=C(N1)/C(=C/c1ccc(Cl)cc1)CCC2 (stereo not given),74.4% (inactive)
8,COc1ccc2c(c1)C(=O)/C(=C/c1ncc([N+](=O)[O-])n1C)O2,-68.4% (active)
9,CCCN(CCC)C(=O)[C@H](CC)[C@@H]1CC[C@@H](C)[C@@H]([C@H](C)[C@@H](O)[C@@H](C)C(=O)[C@H](CC)C2O[C@]3(C=C[C@@H](O)[C@]4(CC[C@@](C)([C@H]5CC[C@](O)(CC)[C@H](C)O5)O4)O3)[C@H](C)C[C@@H]2C)O1 (stereo not given in full),14.9% (inactive)
10,COc1ccc2nc3cc(Cl)ccc3c(NCCCNCCO)c2c1,-64.2% (active)
11,COc1ccc(NC(=O)C2CC3C=CC2C3)c([N+](=O)[O-])c1 (stereo not given),96.5% (inactive)
12,COc1ccc(/C=C2\CCCC3C2=Nc2ccccc2NC3c2ccc(OC)cc2)cc1 (stereo not given),68% (inactive)
13,CCOC(=O)C(C)(c1ccccc1)c1ccccc1,102% (inactive)
14,COc1ccc(-c2nn(-c3cccc(Cl)c3)cc2-c2cc(-c3ccccc3)nc(N)n2)cc1,74.3% (inactive)
15,CCc1cc(Cl)c(OC)c(C(=O)NCC2CCCN2CC)c1O (stereo not given),97% (inactive)
16,O=C(COc1cccc(/C=C2\CSc3ccc(Cl)cc3C2=O)c1)c1ccc(Cl)cc1,71.1% (inactive)
17,CCCCC/C=C/C/C=C/CCCCCCCC1=NC(C)(C)CN1C(C)C,15.1% (inactive)
18,C=C(C)[C@@H]1CC[C@]2(COCCC#N)CC[C@]3(C)[C@H](CC[C@@H]4[C@@]5(C)Cc6c([nH]c7ccccc67)C(C)(C)[C@@H]5CC[C@]43C)[C@@H]12,105% (inactive)
19,O=C(Nc1ccc(F)cc1)c1cc2ccccc2cc1O,57.6% (inactive)
20,COc1cc2c(Nc3ccc(-c4ccc(N)cc4)cc3)ncnc2c(OC)c1OC,7.02% (active)

row,SMILES,growth
1,COc1cc(C2C(C#N)=C(N)Oc3cc(O)ccc32)cc(OC)c1OC (stereo not given),38.4% (inactive)
2,CN(C)CCOc1cccc(-c2nc3sccn3c2-c2ccnc(S(C)(=O)=O)n2)c1,91.4% (inactive)
3,S=C(SSC(=S)N(c1ccccc1)c1ccccc1)N(c1ccccc1)c1ccccc1,103% (inactive)
4,OCC1OC(n2ccc3c(NO)ncnc32)C(O)C1O (stereo not given),-88.8% (active)
5,COc1ccc(C(=O)CC(CC(=O)c2ccc(OC)cc2)c2c(C)nn(-c3ccccc3)c2Cl)cc1,88.3% (inactive)
6,CCCCc1oc2ccccc2c1C(=O)c1cc(I)c(OCCN(CC)CC)c(I)c1,-86.8% (active)
7,c1cncc(-c2csc(-c3c[nH]c4ccccc34)n2)c1,88.7% (inactive)
8,COc1cc(/C=C2\CCCC3C2=Nc2ccccc2NC3c2cc(OC)c(OC)c(OC)c2)cc(OC)c1OC (stereo not given),-32.6% (active)
9,CCOC(=O)CN(c1sc(C)c(C)c1C(=O)OCC)S(=O)(=O)c1ccc(C)cc1,68.2% (inactive)
10,Cc1ccc(NCCN(C)CC(C)O)c2c(=O)c3ccc(Cl)cc3sc12 (stereo not given),-68.7% (active)
11,CS(=O)(=O)c1nccc(-c2c(-c3cccc(OCCN4CCOCC4)c3)nc3sccn23)n1,89.1% (inactive)
12,CN(C)CCC1(c2ccccc2)CCN(C)C1=O (stereo not given),105% (inactive)
13,NC1=NC(c2ccccc2)C2=C(N1)/C(=C/c1ccccc1)CCC2 (stereo not given),77.5% (inactive)
14,Cc1n[nH]c(C)c1N=Nc1cccc2c1C(=O)c1ccccc1C2=O,89.5% (inactive)
15,CC(=O)Nc1ccc(S(=O)(=O)N/N=C(\C)c2ccc(C)cc2C)cc1,107% (inactive)
16,N#CC1=CC2CN(Cc3ccccc3)C1C1C(=O)N(c3ccccc3)C(=O)C21 (stereo not given),90.7% (inactive)
17,O=C(CI)OCC(COC(=O)CI)OC(=O)CI,80.9% (inactive)
18,COc1cc(/C=C/c2cc(/C=C/c3ccc(O)c(OC)c3)n(C(=O)Nc3ccc(C)cc3)n2)ccc1O,-0.493% (active)
19,OCC1OC2C(NC(=S)N2c2ccccc2)C(O)C1O (stereo not given),98.7% (inactive)
20,COc1cc(/C=C/c2cc(/C=C/c3ccc(O)c(OC)c3)n(C(=O)Nc3ccccc3Cl)n2)ccc1O,1.04% (active)
